This passage reports binding signal results from paper PMC8384837, “Expanding the binding specificity for RNA recognition by a PUF domain”.

What all share (test): yeast three-hybrid, YBZ-1, SC-Leu-His + 0.5 mM 3-AT, 4 days
Details in all cases: tags: N-Gal4 AD-HA kept; label: inside an RPR1-promoter hybrid RNA with tandem MS2 sites; ssRNA

Assay [1] addresses PUM1 PUF domain R5-KFC (Homo sapiens, UniProt Q14671 828-1176, C1007K;R1008F;Q1011C). In short, it runs like this: (§1)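 The interaction score is the logarithmic change in variant frequency from input to selection. It uses log2, with a pseudocount of 1 for absent variants, and frequencies came from PCR-amplified, Illumina-sequenced repeat regions. The libraries were Pumilio-1 PUF domains randomized at the three base-contacting residues per repeat, co-expressed with matching RNA elements in strain YBZ-1 (LexA–MS2 coat fusion, HIS3 reporter). Plating lasted four days on SC-Leu (input) or SC-Leu-His + 0.5 mM 3-AT (selection).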

Assay [2] concerns the target PUM1 PUF domain R5-RRE (Homo sapiens, UniProt Q14671 828-1176, C1007R;Q1011E). A digest of the protocol: as §1
The target in assay [3] is PUM1 PUF domain R5-KFW (Homo sapiens, UniProt Q14671 828-1176, C1007K;R1008F;Q1011W). In short, it runs like this: as §1
For assay [4], the target named is T1, PUM1 PUF domain R6-MWR (Homo sapiens, UniProt Q14671 828-1176, N1043M;Y1044W;Q1047R).
T1 sequence: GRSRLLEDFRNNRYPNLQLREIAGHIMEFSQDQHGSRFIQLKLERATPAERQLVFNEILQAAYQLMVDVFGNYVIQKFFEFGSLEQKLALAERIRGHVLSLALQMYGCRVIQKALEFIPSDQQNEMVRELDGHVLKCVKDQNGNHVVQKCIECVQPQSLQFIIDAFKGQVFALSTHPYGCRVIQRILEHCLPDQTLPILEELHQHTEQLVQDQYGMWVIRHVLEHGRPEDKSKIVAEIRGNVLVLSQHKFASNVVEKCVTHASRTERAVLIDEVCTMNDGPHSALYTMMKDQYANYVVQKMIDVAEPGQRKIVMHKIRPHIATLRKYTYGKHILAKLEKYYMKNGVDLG
A digest of the protocol: as §1

In assay [5] the target is PUM1 PUF domain R3-DWE (Homo sapiens, UniProt Q14671 828-1176, C935D;R936W;Q939E). A digest of the protocol: as §1
In assay [6] the target is PUM1 PUF domain R3-FFG (Homo sapiens, UniProt Q14671 828-1176, C935F;R936F;Q939G). In short, it runs like this: as §1
Assay [7] addresses PUM1 PUF domain R3-LWV (Homo sapiens, UniProt Q14671 828-1176, C935L;R936W;Q939V). In short, it runs like this: as §1
The target of assay [8] is T2, PUM1 PUF domain R6-TWQ (Homo sapiens, UniProt Q14671 828-1176, N1043T;Y1044W).
T2 sequence: T1 sequence with M216T, R220Q
A digest of the protocol: as §1

The target of assay [9] is PUM1 PUF domain R7-GPK (Homo sapiens, UniProt Q14671 828-1176, S1079G;N1080P;E1083K). A digest of the protocol: as §1
The target of assay [10] is PUM1 PUF domain R3-RRL (Homo sapiens, UniProt Q14671 828-1176, C935R;Q939L). A digest of the protocol:
as §1

Residue numbers refer to the chain shown, from its start.

PUM1 PUF domain R5-RRE, sequence (Q14671 828-1176 C1007R/Q1011E): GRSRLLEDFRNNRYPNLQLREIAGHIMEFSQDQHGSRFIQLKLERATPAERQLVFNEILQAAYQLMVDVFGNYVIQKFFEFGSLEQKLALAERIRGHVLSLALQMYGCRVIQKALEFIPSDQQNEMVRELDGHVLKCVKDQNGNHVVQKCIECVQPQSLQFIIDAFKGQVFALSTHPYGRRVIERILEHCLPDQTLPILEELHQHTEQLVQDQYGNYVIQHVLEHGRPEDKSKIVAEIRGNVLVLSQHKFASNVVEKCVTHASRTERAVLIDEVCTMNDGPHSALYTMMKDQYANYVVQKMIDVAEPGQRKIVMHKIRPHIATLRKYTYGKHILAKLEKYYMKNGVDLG

Regarding “GGCUAGAACUAGUGGAUCCCCCGGCGCCCGGCGGCUCGAGCCCGGGUAAGUGUCAAUAGUCUGCAUGCCGCCGGGCGCCAUGCCUGCAGGUCGACUCUAGAAAACAUG”, the binding signal in [1] was 3.89 log2 enrichment (interaction score); in assay [2] it was 4.96 log2 enrichment (interaction score); in [3], 4.73 log2 enrichment (interaction score).
Take “GGCUAGAACUAGUGGAUCCCCCGGCGCCCGGCGGCUCGAGCCCGGGUAAGUGUAAAUAGUCUGCAUGCCGCCGGGCGCCAUGCCUGCAGGUCGACUCUAGAAAACAUG”: the binding signal in [1] is 5.41 log2 enrichment (interaction score); in [4], 7.74 log2 enrichment (interaction score); in assay [5] it was 2.3 log2 enrichment (interaction score); in assay [2], 1.27 log2 enrichment (interaction score); in [3] it was 3.83 log2 enrichment (interaction score); in assay [6] it was 3.38 log2 enrichment (interaction score). Moreover, the binding signal in [7] was 3.07 log2 enrichment (interaction score).
In the case of “GGCUAGAACUAGUGGAUCCCCCGGCGCCCGGCGGCUCGAGCCCGGGUAAGUGAAAAUAGUCUGCAUGCCGCCGGGCGCCAUGCCUGCAGGUCGACUCUAGAAAACAUG”, the figures for the binding signal in assay [4] and in assay [8] were 3.34 log2 enrichment (interaction score) and 2.43 log2 enrichment (interaction score), respectively.
Regarding “GGCUAGAACUAGUGGAUCCCCCGGCGCCCGGCGGCUCGAGCCCGGGUAAGUUUAAAUAGUCUGCAUGCCGCCGGGCGCCAUGCCUGCAGGUCGACUCUAGAAAACAUG”, the binding signal in [9] was 3.11 log2 enrichment (interaction score).
Turning to “GGCUAGAACUAGUGGAUCCCCCGGCGCCCGGCGGCUCGAGCCCGGGUAAGUGUGAAUAGUCUGCAUGCCGCCGGGCGCCAUGCCUGCAGGUCGACUCUAGAAAACAUG”, in assay [2], the binding signal was 2.27 log2 enrichment (interaction score).
Consider “GGCUAGAACUAGUGGAUCCCCCGGCGCCCGGCGGCUCGAGCCCGGGUAAGUGUUAAUAGUCUGCAUGCCGCCGGGCGCCAUGCCUGCAGGUCGACUCUAGAAAACAUG”, for which the binding signal in assay [1] was 5.65 log2 enrichment (interaction score); in assay [2], 5.72 log2 enrichment (interaction score).
Take “GGCUAGAACUAGUGGAUCCCCCGGCGCCCGGCGGCUCGAGCCCGGGUAAGUGUAAUUAGUCUGCAUGCCGCCGGGCGCCAUGCCUGCAGGUCGACUCUAGAAAACAUG”: the results for the binding signal in assay [10], in assay [6] and in assay [7] were 3.07 log2 enrichment (interaction score), 3.8 log2 enrichment (interaction score) and 3.36 log2 enrichment (interaction score), respectively.
Turning to “GGCUAGAACUAGUGGAUCCCCCGGCGCCCGGCGGCUCGAGCCCGGGUAAGUGCAAAUAGUCUGCAUGCCGCCGGGCGCCAUGCCUGCAGGUCGACUCUAGAAAACAUG”, in assay [4], the binding signal is 2.97 log2 enrichment (interaction score).
For the sequence “GGCUAGAACUAGUGGAUCCCCCGGCGCCCGGCGGCUCGAGCCCGGGUAAGUGUAAGUAGUCUGCAUGCCGCCGGGCGCCAUGCCUGCAGGUCGACUCUAGAAAACAUG”, the binding signal was 7.59 log2 enrichment (interaction score) in assay [6] and 4 log2 enrichment (interaction score) in assay [7].
